The source made the active and inactive calls.
Experiments:
[1] = optical density shifts of acrAB sulA E. coli – strain DRC41, OD650, 48 h, E. coli filamentation inducer project, primary screen (AID 1152); conditions: higher = more signal, called active from +8 up or from −8 down;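 also: E. coli MC1000 strain DRC41 lacking acrAB efflux pump and sulA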
[2] = probe aLefty1 binding on compound microarray – biochemical, small-molecule microarray, 635/667 nm fluorescence, primary screen (AID 1153); conditions: higher = more signal;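 also: score merges spot fluorescence with signal-to-noise ratio from the scanned slide images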
[3] = plasmodial surface anion channel blockers, osmotic lysis – cell-based, P. falciparum Indochina, OD700, 1 h, primary screen (AID 1154); conditions: P. falciparum Indochina infected RBC osmotic lysis, higher = more signal, called active from +8 up or from −8 down
[4] = plasmodial surface anion channel blockers, osmotic lysis – cell-based, P. falciparum Indochina, OD700, 2 h, primary screen (AID 1155);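 also: lysis reports solute entry through the parasite surface anion channel PSAC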; conditions: P. falciparum Indochina infected erythrocytes, higher = more signal, called active from +8 up or from −8 down
[5] = changes in parasitized red cell lysis, either direction – P. falciparum Indochina, OD700, 3 h, PSAC antagonist project, primary screen (AID 1156); conditions: P. falciparum-infected erythrocytes, osmotic lysis, higher = more signal, called active from +8 up or from −8 down
[6] = plasmodial surface anion channel blockers, osmotic lysis – cell-based, P. falciparum Indochina, OD700, 18 h, primary screen (AID 1157); conditions: P. falciparum Indochina infected erythrocytes, osmotic lysis OD700, 18 h; higher = more signal, called active from +8 up or from −8 down
[7] = S6 kinase pathway phospho-S6 level changes – cell-based, A549, cytoblot, luminescence, serum-stimulated, primary screen (AID 1158); conditions: 5 h, higher = more signal;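 also: serum-stimulated A549 lung adenocarcinoma cells; signal is phosphorylated S6 detected by cytoblot immunostaining with HRP secondary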
[8] = target: NADPH oxidase 2 (Homo sapiens) (UniProt P04839); test: compounds shifting NOX2 Amplex Red fluorescence – cell-based, HEK293-NOX2, PMA-stimulated, NOX inhibitor project, primary screen (AID 1159); conditions: 45 min, higher = more signal, called active from +8 up or from −8 down; also: test concentration not given here
NADPH oxidase 2 (Homo sapiens), sequence (P04839 whole entry, looked up): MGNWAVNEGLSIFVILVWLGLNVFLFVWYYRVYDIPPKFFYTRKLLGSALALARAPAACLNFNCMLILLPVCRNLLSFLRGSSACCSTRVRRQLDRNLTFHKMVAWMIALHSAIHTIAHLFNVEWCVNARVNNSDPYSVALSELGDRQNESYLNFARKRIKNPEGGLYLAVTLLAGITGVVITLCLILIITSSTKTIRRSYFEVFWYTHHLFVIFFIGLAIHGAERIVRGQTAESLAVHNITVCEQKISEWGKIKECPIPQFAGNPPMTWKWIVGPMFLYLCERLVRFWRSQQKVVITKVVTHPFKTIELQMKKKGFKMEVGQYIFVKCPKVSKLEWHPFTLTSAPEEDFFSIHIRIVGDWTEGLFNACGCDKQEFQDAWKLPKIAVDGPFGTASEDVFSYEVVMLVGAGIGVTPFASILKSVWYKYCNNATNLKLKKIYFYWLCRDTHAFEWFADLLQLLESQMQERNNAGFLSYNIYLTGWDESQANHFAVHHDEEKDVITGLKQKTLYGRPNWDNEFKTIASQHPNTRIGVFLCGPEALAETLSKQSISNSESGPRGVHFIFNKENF

[9] = target: NADPH oxidase 4 (Homo sapiens) (UniProt Q9NPH5); test: compounds shifting NOX4 Amplex Red fluorescence – cell-based, HEK293-NOX4, tetracycline-induced, NOX inhibitor project, primary screen (AID 1160); conditions: HEK293-NOX4, Amplex Red H2O2 fluorescence, 45 min; higher = more signal, called active from +8 up or from −8 down
NADPH oxidase 4 (Homo sapiens), sequence (Q9NPH5 whole entry, looked up): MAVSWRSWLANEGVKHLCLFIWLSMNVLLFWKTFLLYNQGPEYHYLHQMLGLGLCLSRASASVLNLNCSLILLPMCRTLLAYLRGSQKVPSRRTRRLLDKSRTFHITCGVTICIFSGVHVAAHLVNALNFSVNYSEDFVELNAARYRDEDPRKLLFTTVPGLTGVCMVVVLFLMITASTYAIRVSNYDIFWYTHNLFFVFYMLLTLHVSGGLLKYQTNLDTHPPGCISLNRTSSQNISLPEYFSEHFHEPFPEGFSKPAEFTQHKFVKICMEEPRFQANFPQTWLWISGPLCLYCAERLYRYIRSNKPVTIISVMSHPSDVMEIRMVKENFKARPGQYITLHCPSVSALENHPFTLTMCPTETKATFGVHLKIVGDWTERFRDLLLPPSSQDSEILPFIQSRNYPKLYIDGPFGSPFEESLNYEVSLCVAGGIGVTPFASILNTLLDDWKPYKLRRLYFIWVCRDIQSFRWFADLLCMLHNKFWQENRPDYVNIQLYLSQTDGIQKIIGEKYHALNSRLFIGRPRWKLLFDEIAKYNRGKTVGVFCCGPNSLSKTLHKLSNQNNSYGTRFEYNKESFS

[10] = target: NADPH oxidase 5 (Homo sapiens) (UniProt Q96PH1); test: compounds shifting NOX5 Amplex Red fluorescence – cell-based, HEK293-NOX5, NOX inhibitor project, primary screen (AID 1161); conditions: HEK293-NOX5, ionomycin, 45 min, higher = more signal
NADPH oxidase 5 (Homo sapiens), sequence (Q96PH1 whole entry, looked up): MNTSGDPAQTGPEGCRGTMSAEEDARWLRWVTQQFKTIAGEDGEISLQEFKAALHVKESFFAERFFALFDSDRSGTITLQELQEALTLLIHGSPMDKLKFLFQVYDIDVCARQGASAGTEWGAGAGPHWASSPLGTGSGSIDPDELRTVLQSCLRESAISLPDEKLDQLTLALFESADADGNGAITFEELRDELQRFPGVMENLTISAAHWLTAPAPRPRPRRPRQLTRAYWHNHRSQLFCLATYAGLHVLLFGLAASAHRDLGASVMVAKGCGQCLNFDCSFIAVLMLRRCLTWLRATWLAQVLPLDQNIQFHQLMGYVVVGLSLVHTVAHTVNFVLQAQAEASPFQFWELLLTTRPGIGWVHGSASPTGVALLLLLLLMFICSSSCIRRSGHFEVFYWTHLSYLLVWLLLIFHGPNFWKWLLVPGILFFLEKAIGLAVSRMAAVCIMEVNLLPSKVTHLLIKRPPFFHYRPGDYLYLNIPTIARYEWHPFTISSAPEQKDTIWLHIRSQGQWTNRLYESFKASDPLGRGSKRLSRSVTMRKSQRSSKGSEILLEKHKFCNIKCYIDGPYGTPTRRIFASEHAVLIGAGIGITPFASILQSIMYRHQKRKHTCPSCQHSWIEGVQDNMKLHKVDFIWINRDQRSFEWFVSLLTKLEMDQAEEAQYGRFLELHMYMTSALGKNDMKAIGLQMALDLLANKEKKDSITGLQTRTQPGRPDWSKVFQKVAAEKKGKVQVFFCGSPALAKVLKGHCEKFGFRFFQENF

Row | SMILES | z-score [1] | composite z-score [2] | z-score [3] | z-score [4] | z-score [5] | z-score [6] | z-score [7] | z-score [8] | z-score [9] | z-score [10]
1 | CS(=O)(=O)CCOC(=O)C1=CC(CCCO)=CC(c2ccc(CN3CCCC3)cc2)N(Cc2cc3c(cc2Br)OCO3)C=C1C(=O)OCCS(C)(=O)=O (stereo not given) | -0.357 (inactive) | 0.485 | 0.246 (inactive) | -0.211 (inactive) | 1.14 (inactive) | 0.111 (inactive) | -0.606 | 2.54 (inactive) | 0.524 (inactive) | 0.597
2 | O=C(NCc1ccccc1)[C@@H]1c2ccccc2C(=O)N(CC23CC4CC(CC(C4)C2)C3)[C@H]1c1ccc(CO)cc1 | -1.09 (inactive) | -0.538 | 3.76 (inactive) | 0.295 (inactive) | 1.76 (inactive) | 0.134 (inactive) | -0.366 | -2.38 (inactive) | 0.191 (inactive) | -1.55
3 | CC(C)(C)OC(=O)CC[C@@]1(C(=O)NCC(O)CO)N=C(c2ccc(OCCCO)cc2)O[C@@H]1c1ccccc1N=[N+]=[N-] (stereo not given in full) | 1.99 (inactive) | 0.379 | 31.9 (active) | 28.4 (active) | 3.82 (inactive) | 7.71 (inactive) | 0.123 | -2.77 (inactive) | 1.03 (inactive) | -1.85
4 | CC(C)(C)OC(=O)CC[C@]12N=C(c3ccc(OCCCO)cc3)O[C@H]1c1ccccc1N(CCS(=O)(=O)c1ccccc1)C2=O | -1.59 (inactive) | 0.447 | 32.2 (active) | 28.5 (active) | 4.08 (inactive) | 8.71 (active) | -0.321 | -0.859 (inactive) | 1.12 (inactive) | -1.06
5 | [N-]=[N+]=Nc1ccccc1C[C@@]1(C(=O)NCCN2CCOCC2)N=C(c2ccc(OCCCO)cc2)O[C@@H]1c1ccccc1 | 1.06 (inactive) | 0.234 | 28.8 (active) | 24.3 (active) | 2.41 (inactive) | 5.39 (inactive) | 0.368 | -0.57 (inactive) | 1.25 (inactive) | 0.589
6 | Cc1ccc(S[C@]2(C(=O)NCCN3CCOCC3)CC(=O)N(Cc3ccccc3Cl)[C@@H]2c2ccc(CO)cc2)cc1 | 0.59 (inactive) | 0.0402 | 2.62 (inactive) | 0.43 (inactive) | 1.94 (inactive) | 0.524 (inactive) | 0.413 | -2.29 (inactive) | -1.85 (inactive) | -2.89
7 | CC(=O)NCCCC[C@@H]1NC(=O)[C@@H]2C[C@H](C(=O)NCCCCN(C)C)[C@H](c3cccc(OCCO)c3)N2C1=O | 0.522 (inactive) | -0.243 | 0.628 (inactive) | 0.0655 (inactive) | -0.0825 (inactive) | 0.105 (inactive) | -0.326 | -0.0869 (inactive) | -0.115 (inactive) | -0.205
8 | O=C1C2C=CC(C(O)C(c3ccccc3)c3ccccc3)N(n3cnnc3)C2C(=O)N1Cc1ccccc1 (stereo not given) | -1.48 (inactive) | 0.169 | 2.36 (inactive) | 1.26 (inactive) | -0.218 (inactive) | 0.949 (inactive) | -0.429 | 0.67 (inactive) | -2.83 (inactive) | -0.766
9 | O=C1O[C@H](c2ccccc2)[C@H](c2ccccc2)N2[C@H]1[C@@H](C(=O)O)[C@]1(C(=O)Nc3ccc(C#CCCO)cc31)[C@H]2c1ccc(O)cc1 | 1.4 (inactive) | 0.334 | 1.43 (inactive) | 0.4 (inactive) | 0.735 (inactive) | 0.531 (inactive) | 0.282 | -0.185 (inactive) | -0.455 (inactive) | 0.157
10 | COC(=O)[C@@]1(Cc2ccc(OC)cc2)[C@H]2c3cc(C(=O)N4CCCC4)n(Cc4ccsc4Br)c3C[C@H]2CN1C(=O)c1ccccc1 | -0.68 (inactive) | 0.0429 | 0.538 (inactive) | -0.155 (inactive) | 0.0114 (inactive) | 0.469 (inactive) | 0.0613 | 0.289 (inactive) | -0.137 (inactive) | -1.24
11 | Cc1ccc(S[C@]2(C(=O)NCCN3CCOCC3)CC(=O)N(Cc3ccccc3)[C@@H]2c2ccc(CO)cc2I)cc1 | 0.434 (inactive) | 0.0752 | 8.54 (active) | 0.37 (inactive) | 1.13 (inactive) | -1.19 (inactive) | 2.42 | 1.99 (inactive) | -2.89 (inactive) | 0.422
12 | CC(=O)n1cc(C(O)C2C=CC3C(=O)N(C)C(=O)C3N2Nc2ccccc2)c2ccccc21 (stereo not given) | -1.39 (inactive) | 0.384 | 1.11 (inactive) | 0.475 (inactive) | -0.372 (inactive) | 0.876 (inactive) | -0.994 | -1.57 (inactive) | -3.46 (inactive) | -2.78
13 | CN1C(=O)[C@]2(Cc3ccccc3)N=C(c3ccc(OCCCO)cc3)O[C@@H]2c2ccccc21 | -0.105 (inactive) | -0.157 | 33.7 (active) | 32.4 (active) | 2.34 (inactive) | 3.54 (inactive) | 0.435 | -2.02 (inactive) | -0.608 (inactive) | -1.93
14 | O=C1OCCC/C=C\[C@H]2OC34C=CCN(c5ccc6ccccc6c5)C(=O)[C@H]3N(CCCCCCO)C(=O)[C@@H]4C12 (stereo not given in full) | 1.63 (inactive) | 0.325 | 3.35 (inactive) | -0.781 (inactive) | 0.562 (inactive) | -1.46 (inactive) | 1.4 | 1.52 (inactive) | 0.341 (inactive) | 2.26
15 | CC[C@@H]1C=C(C(=O)O)[C@H](c2ccco2)N1S(=O)(=O)c1ccc(C)cc1 | -0.0046 (inactive) | -0.148 | 1.96 (inactive) | 1.37 (inactive) | -0.0701 (inactive) | 0.953 (inactive) | 0.123 | 0.152 (inactive) | -0.589 (inactive) | -0.764
16 | O=C1OCCC=C[C@H]2OC34C=CCN(CCN5CCOCC5)C(=O)[C@H]3N(CCCCCCO)C(=O)[C@@H]4C12 (stereo not given in full) | 0.36 (inactive) | -0.286 | 0.683 (inactive) | 0.539 (inactive) | 0.835 (inactive) | 0.353 (inactive) | -0.156 | 0.658 (inactive) | -0.289 (inactive) | 1.67
17 | COCCOC(=O)N1C(=O)[C@@]2(c3cc(C#CC4=CCCCC4)ccc31)[C@H](C(=O)Nc1nc3ccccc3s1)[C@H]1C(=O)O[C@H](c3ccccc3)[C@H](c3ccccc3)N1[C@@H]2c1ccc(OCCO)cc1 | -1.56 (inactive) | -0.333 | 2.63 (inactive) | 1.23 (inactive) | -0.218 (inactive) | 1.59 (inactive) | -0.145 | 1.01 (inactive) | 0.101 (inactive) | 0.468
18 | O=C1[C@H]2C=C(Br)[C@H](C[C@@H]2OCCCCO)[C@@]12CO2 | -1.11 (inactive) | 0.0911 | 1.31 (inactive) | 0.317 (inactive) | 1.17 (inactive) | -0.0393 (inactive) | -0.401 | 0.45 (inactive) | 0.602 (inactive) | 0.188
19 | COc1cc2c(cc1OC)CN(C(=O)[C@@H]1[C@H]3C(=O)O[C@H](c4ccccc4)[C@H](c4ccccc4)N3[C@H](c3ccc(O)cc3)[C@@]13C(=O)Nc1ccc(C#CC4(O)CCCCCC4)cc13)CC2 | 0.384 (inactive) | -0.771 | 0.794 (inactive) | 0.657 (inactive) | 0.87 (inactive) | 0.442 (inactive) | 0.137 | 1.65 (inactive) | 0.744 (inactive) | 0.479
20 | O=C(O)[C@@]1(CCS(=O)(=O)c2ccccc2)COC(c2ccc(OCCCO)cc2)=N1 | -0.513 (inactive) | -0.0601 | 1.58 (inactive) | -0.783 (inactive) | -0.821 (inactive) | -0.392 (inactive) | -0.312 | -0.0194 (inactive) | 0.85 (inactive) | 0.779
21 | COc1cc2c(cc1OC)CN(C(=O)[C@H]1[C@@H]3C(=O)O[C@@H](c4ccccc4)[C@@H](c4ccccc4)N3[C@@H](c3ccc(O)cc3)[C@]13C(=O)Nc1ccc(C#CCNC(N)=O)cc13)CC2 | 0.595 (inactive) | 0.075 | 0.342 (inactive) | 0.137 (inactive) | -0.518 (inactive) | 0.335 (inactive) | 0.152 | 0.47 (inactive) | 0.732 (inactive) | 0.56
22 | CC1CC/C=C\[C@H]2OC34C=CCN(c5ccc(Cl)cc5)C(=O)[C@H]3N(CCO)C(=O)[C@]4(C)C2C(=O)O1 (stereo not given in full) | -0.209 (inactive) | -0.485 | 2.73 (inactive) | 0.402 (inactive) | 0.0852 (inactive) | 0.382 (inactive) | 1.13 | 1.66 (inactive) | 0.741 (inactive) | 3.16
23 | CC(C)C(=C=CC[C@@H](O)c1ccccc1OCCO)CCO | 0.351 (inactive) | -0.0501 | 1.95 (inactive) | 0.63 (inactive) | -1.33 (inactive) | 0.428 (inactive) | 0.278 | 0.729 (inactive) | 0.147 (inactive) | -2.06
24 | CCCCC(O)C1C=CC2C(=O)N(c3ccccc3)C(=O)C2N1Nc1ccccc1F (stereo not given) | -1.06 (inactive) | 0.328 | 0.449 (inactive) | 1.49 (inactive) | 0.273 (inactive) | 1.19 (inactive) | -1.3 | -1.2 (inactive) | -4.93 (inactive) | -1.88
25 | COCCOC(=O)N1C(=O)[C@@]2(c3ccccc31)[C@H](c1ccccc1OCCO)N1[C@H](c3ccccc3)[C@H](c3ccccc3)OC(=O)[C@H]1[C@@H]2C(=O)Nc1nc2ccccc2s1 | 1.57 (inactive) | 0.523 | 3.27 (inactive) | 2.77 (inactive) | 1.37 (inactive) | 1.84 (inactive) | 0.59 | 1.39 (inactive) | 1.41 (inactive) | 0.676
26 | CCOc1cc(C(O)C2C=CC3C(=O)N(c4ccccc4)C(=O)C3N2Nc2ccccc2)ccc1O (stereo not given) | -0.39 (inactive) | -0.103 | 6.39 (inactive) | 1.31 (inactive) | -0.343 (inactive) | 0.949 (inactive) | -0.883 | -1.19 (inactive) | -1.37 (inactive) | -2.34

Source: PubChem BioAssay
